# Data reported in the supplement of paper PMC9694430.
# Experiments:
# Experiment in all cases: thermal shift delta Tm vs DMSO control; higher = stronger stabilization (binding)
# Details in all cases: 12.5 µM; protein concentration 2 µM
# LOC_OS02G45750-cb003 = tested on: LOC_OS02G45750-cb003
# Procedure, shortened: (§1)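 The melting temperature shift given here is a triplicate mean, measured against protein that received only DMSO. Melting temperatures came from Boltzmann fits of differential scanning fluorimetry data on E. coli-expressed, purified rice kinase domain constructs. Each 19.5 μl well contained 2 μM kinase, 100 mM potassium phosphate pH 7.5, 150 mM NaCl, 10% glycerol, 5 × SYPRO Orange and compound in DMSO. Plates were scanned from 25°C to 95°C at 0.05°C/s.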
# LOC_OS02G54510-cb004 = tested on: LOC_OS02G54510-cb004
# Procedure, shortened: as §1
# LOC_OS03G04050-cb001 = tested on: LOC_OS03G04050-cb001
# Procedure, shortened: as §1
# LOC_OS03G12390-cb001 = tested on: LOC_OS03G12390-cb001
# Procedure, shortened: as §1
# LOC_OS03G27990-cb004 = tested on: LOC_OS03G27990-cb004
# Procedure, shortened: as §1
# LOC_OS03G50450-cb001 = tested on: LOC_OS03G50450-cb001
# Procedure, shortened: as §1
# LOC_OS03G50810-cb003 = tested on: LOC_OS03G50810-cb003
# Procedure, shortened: as §1
# LOC_OS04G35114-cb001 = tested on: LOC_OS04G35114-cb001
# Procedure, shortened: as §1
# LOC_OS04G38480-cb003 = tested on: T1, LOC_OS04G38480-cb003
# T1 sequence (whole entry): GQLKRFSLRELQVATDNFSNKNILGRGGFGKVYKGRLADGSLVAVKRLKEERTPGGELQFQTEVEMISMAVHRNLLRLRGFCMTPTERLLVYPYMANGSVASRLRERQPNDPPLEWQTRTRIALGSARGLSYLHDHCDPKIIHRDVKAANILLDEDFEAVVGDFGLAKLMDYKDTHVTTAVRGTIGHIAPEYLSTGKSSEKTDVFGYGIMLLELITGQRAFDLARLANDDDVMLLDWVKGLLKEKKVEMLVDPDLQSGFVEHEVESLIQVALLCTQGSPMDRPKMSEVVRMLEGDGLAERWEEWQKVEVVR
# Procedure, shortened: as §1
# LOC_OS04G41100-cb001 = tested on: T2, LOC_OS04G41100-cb001
# T2 sequence (whole entry): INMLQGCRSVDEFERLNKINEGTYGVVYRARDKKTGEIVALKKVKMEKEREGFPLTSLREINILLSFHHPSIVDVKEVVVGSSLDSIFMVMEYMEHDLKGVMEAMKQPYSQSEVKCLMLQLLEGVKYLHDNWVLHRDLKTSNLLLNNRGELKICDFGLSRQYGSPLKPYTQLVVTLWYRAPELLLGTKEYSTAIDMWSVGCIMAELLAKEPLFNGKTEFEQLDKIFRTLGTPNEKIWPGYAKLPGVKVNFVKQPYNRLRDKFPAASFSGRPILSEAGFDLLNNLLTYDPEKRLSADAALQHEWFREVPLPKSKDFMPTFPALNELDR
# Procedure, shortened: as §1
SMILES,thermal shift delta Tm (LOC_OS02G45750-cb003) [°C],thermal shift delta Tm (LOC_OS02G54510-cb004) [°C],thermal shift delta Tm (LOC_OS03G04050-cb001) [°C],thermal shift delta Tm (LOC_OS03G12390-cb001) [°C],thermal shift delta Tm (LOC_OS03G27990-cb004) [°C],thermal shift delta Tm (LOC_OS03G50450-cb001) [°C],thermal shift delta Tm (LOC_OS03G50810-cb003) [°C],thermal shift delta Tm (LOC_OS04G35114-cb001) [°C],thermal shift delta Tm (LOC_OS04G38480-cb003) [°C],thermal shift delta Tm (LOC_OS04G41100-cb001) [°C]
O=C(O)c1ccc2c3c1cccc3c(=O)n1c3ccccc3nc21,3.28,0.56,0.18,2.82,0.62,0.23,0.91,2.73,2.31,1.19
CCc1nc(C(N)=O)c(Nc2ccc(N3CCC(N4CCN(C)CC4)CC3)c(OC)c2)nc1NC1CCOCC1 [Gilteritinib (ASP2215)],9.25,3.16,0.4,9.74,8.74,5.63,8.56,11.4,6.15,0.57
Cc1ccc(NC(=O)Nc2cc(C(F)(F)F)ccc2F)cc1Nc1ccc2c(c1)NC(=O)/C2=C\c1ccc[nH]1,0.48,-0.12,1.3,1.34,0.77,1.31,1.99,-0.61,-1.28,0.8
Cc1cnc(Nc2ccc(N3CCN(C)CC3)cc2)nc1Nc1cccc(S(=O)(=O)NC(C)(C)C)c1,2.16,1.6,0.74,3.11,1.77,2.4,3.61,3.61,2.7,0.79
COc1cccc(-n2c(=O)[nH]c3cc(Cl)n(-c4ccc(-c5cccc(OC)c5O)cc4)c3c2=O)c1,0.85,0.06,0.3,0.12,0.42,0.22,0.35,0.59,1.27,0.29
C[C@@H](Oc1cc(-c2cnn(C3CCNCC3)c2)cnc1N)c1c(Cl)ccc(F)c1Cl,5.46,0.63,0.35,1.31,0.48,0.08,2.49,5.73,3.79,0.57
CCCCCCCCCCCCCCCCCCOP(=O)([O-])OC1CC[N+](C)(C)CC1 [Perifosine (KRX-0401)],-1.3,-1.77,-3.06,-3.5,-2.47,-2.45,-1.54,-3.56,-0.3,-0.69
CC(C)(C)NC(=O)c1cncn1C1CCN(c2ccc(-c3nnc(C(F)(F)F)o3)cn2)CC1,0.9,0.27,0.48,-0.08,0.32,0.7,0.36,-0.3,1.43,0.3
COc1cc(N2CCN(C)CC2)ccc1Nc1ncc2c(n1)N(C)c1ccccc1C(=O)N2,0.85,0.32,0.17,0.62,0.11,-0.01,0.23,0.35,1.14,0.17
COc1cc2nccc(Oc3ccc(NC(=O)NC4CC4)c(Cl)c3)c2cc1C(N)=O [Lenvatinib (E7080)],0.65,0.49,0.79,-0.1,0.31,0.39,0.26,1.09,0.48,0.18
CO[C@H]1C[C@@H]2CC[C@@H](C)[C@@](O)(O2)C(=O)C(=O)N2CCCC[C@H]2C(=O)O[C@H]([C@H](C)C[C@@H]2CC[C@@H](OCCO)[C@H](OC)C2)CC(=O)[C@H](C)/C=C(\C)[C@@H](O)[C@@H](OC)C(=O)[C@H](C)C[C@H](C)/C=C/C=C/C=C/1C [Everolimus (RAD001)],0.22,-0.05,0.59,0.14,-0.04,-0.1,0.05,-0.39,0.94,0.65
O=C(NC[C@H](O)CO)c1ccncc1Nc1ccc(I)cc1F,0.45,0.09,0.21,-0.04,0.19,0.42,0.09,0.79,0,0.62
Cc1ccc(CNc2ncnc3ccc(-c4ccc(CO)o4)cc23)o1,1.72,0.02,0.46,1.65,0.24,0.03,-0.19,4.83,0.75,1.05
NC1(c2ccc(-c3nc4ccn5c(=O)[nH]nc5c4cc3-c3ccccc3)cc2)CCC1,-0.2,0.21,0.25,-0.32,0.81,0.2,-0.2,0.61,-0.22,0.57
COc1ccc(S(=O)(=O)N(CCO)c2ccccc2CN(C)C/C=C/c2ccc(Cl)cc2)cc1 [KN-93 Phosphate],0.73,-0.27,0.31,-0.19,0.2,0.48,0.29,0.92,1.75,0.58
COc1ccc(-c2ccc3ncc4c(c3c2)n(-c2ccc(N3CCNCC3)c(C(F)(F)F)c2)c(=O)n4C)cn1,1.22,0.44,0.36,-0.28,0.61,0.72,2.17,7.13,1.98,0.01
"O=C(c1ccc(F)c(F)c1Nc1ccc(I)cc1F)N1CC(O)([C@@H]2CCCCN2)C1 [Cobimetinib (GDC-0973, RG7420)]",1.13,0.05,0.77,-0.17,0.68,0.95,0.43,0.76,0.54,0.19
O=C(O)c1ccc(Nc2ncc3c(n2)-c2ccc(Cl)cc2C(c2c(F)cccc2F)=NC3)cc1,0.27,1.01,0.54,-0.49,0.21,0.06,0.12,0.54,0.01,0.55
O=c1cc(N2CCOCC2)oc2c(-c3ccc4c(c3)OCCO4)csc12,0.67,-0.08,0.24,0.53,0.46,0.44,0.8,1.85,1.22,0.17
